TEAD-YAP block – TEAD-YAP interaction inhibition; HEK-TIYL cells, TEAD-Gal4/YAP UAS-luciferase luminescence; inhibition, % at 9.12 µM; 640,000 tested, 1.4% active; AID 1259422; in the data active = inhibition above about 32%;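 note: 0% = median of test compound wells and 100% = reference inhibitor wells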
FBW7 act – activators of human E3 ligase FBW7. AID 1259310. 650,000 tested, 0.13% active. AlphaScreen FBW7–phospho-cyclin E peptide binding, activator screen. normalized activity (activation), % at 26.1 µM. Q969H0; in the data active = normalized activity above about 1.9%;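 note: purified mutant Fbw7 with reduced substrate affinity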
GPR151 activ – activators of human GPR151. PathHunter beta-arrestin GPR151 cells, luminescence. activation, % at 11.2 µM. 650,000 tested, 1% active. AID 1508602; in the data active = activation above about 4.9%;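 note: 0% = median of compound wells and 100% = cells with positive control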
Target sequence (Q8TDV0 whole entry, looked up): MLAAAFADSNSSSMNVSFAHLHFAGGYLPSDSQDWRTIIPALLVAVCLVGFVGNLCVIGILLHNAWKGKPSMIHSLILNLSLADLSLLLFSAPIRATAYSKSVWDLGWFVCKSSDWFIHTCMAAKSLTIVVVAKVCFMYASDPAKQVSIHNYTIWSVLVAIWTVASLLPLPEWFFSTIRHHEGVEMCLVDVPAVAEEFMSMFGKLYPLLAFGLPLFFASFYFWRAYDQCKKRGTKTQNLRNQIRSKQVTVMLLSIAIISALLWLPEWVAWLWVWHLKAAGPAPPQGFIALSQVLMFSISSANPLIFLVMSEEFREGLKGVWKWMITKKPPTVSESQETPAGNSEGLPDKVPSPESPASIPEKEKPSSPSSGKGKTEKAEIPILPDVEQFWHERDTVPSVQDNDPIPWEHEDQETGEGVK
MITF primary – blocks human microphthalmia-associated transcription factor. O75030. AlphaScreen MITF homodimerization, bead proximity signal. inhibition, % at 2.6 µM. 650,000 tested, 0.91% active. AID 1259374; in the data active = inhibition above about 50%;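 note: 0% = vehicle wells with protein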
The depositor's hits bear a star. Only some compounds are listed: those with a hit (about 3.5% of all), similar ones and a draw of the others.

SMILES	TEAD-YAP block	FBW7 act	GPR151 activ	MITF primary
CC(C)CCCC(C)C1CCC2C3CC=C4CC(OC(=O)Oc5cccc(Cl)c5)CCC4(C)C3CCC12C (stereo unspecified)	-7.7	0.0	-0.4	6.0
CC(=O)c1c(C)[nH]c(C(=O)OCC(=O)Nc2ccc(F)c(Cl)c2)c1C	34.7*	0.4	3.0	-8.1
CC(=O)NC(=O)c1cc2c(ccc3ccccc32)oc1=Nc1ccccc1	-0.2	0.0	-0.1	5.1
COc1ccc(C2Oc3ccccc3C3=C2C(c2cccs2)n2ncnc2N3)cc1OC (stereo unspecified)	52.0*	0.0	0.2	6.7
COc1cc(NC(=O)c2sc3nc(N)c(C#N)cc3c2N)cc(OC)c1OC	-11.0	-0.5	1.2	29.2
Cc1cc2nc3cc(N)c(C)cc3cc2cc1N	72.5*	0.1	0.6	7.7
N#Cc1cccc(-n2ncc3cc(Nc4ccccc4Cl)ccc32)c1	-7.5	2.0*	-0.6	-14.6
O=C(O)C1Nc2c(F)cccc2C2C=CCC12 (stereo unspecified)	8.5	-0.4	-0.9	78.2*
Cc1ccc2occ(CN3CCN(c4ccccc4)CC3)c(=O)c2c1	-3.4	-0.1	3.3	23.4
COc1ccc(-c2cncc3ccc(C(=O)NCc4ccccc4)nc23)cc1	68.3*	-0.1	-1.2	-6.9
Clc1cccc(N2CCN(Cc3ccco3)CC2)c1	-13.0	0.1	-0.7	21.9
Cc1nn2cc(-c3[nH]ncc3[N+](=O)[O-])cnc2c1C(=O)O	5.1	0.0	1.4	9.6
Cc1ncc2c(c1CNC(=O)c1ccc3nc[nH]c3c1)CCN(C(=O)C1CCCO1)C2 (stereo unspecified)	-1.9	-0.2	0.9	-1.5
CC1=C(C(=O)Nc2ccccn2)C(c2ccsc2)C2=C(CC(C)(C)CC2=O)N1 (stereo unspecified)	7.3	-0.1	1.9	1.8
O=C1N[C@@H](Cc2ccc(Cl)cc2)C(=O)N2C[C@@H](NCc3ccc(F)cc3F)C[C@@H]12	3.4	1.0	-1.5	19.3
O=C(CSc1nc2cc(C(=O)NCCCN3CCOCC3)ccc2c(=O)n1CC1CCCO1)NCCc1ccccc1 (stereo unspecified)	3.5	0.5	-1.4	5.1
CC(C)(C)c1ccc(C2CC2C(=O)N/N=C\c2ccc[nH]2)cc1 (stereo unspecified)	91.2*	-0.2	-0.4	4.9
O=C(c1cccnc1)N1CCN(Cc2ccccc2)CC1	8.8	-0.1	0.8	47.3
Cc1ccc(/C=N/NC(=O)COc2ccc(Cl)cc2[N+](=O)[O-])s1	6.1	-0.1	1.8	16.5
Cc1ccc(C(=O)C[n+]2cc(-c3ccc(C)cc3)n3c2CCCCC3)cc1	85.6*	0.2	-1.2	10.3
CC(C)C[C@H]1NC(=O)[C@@H]2C[C@H](NCc3cn(C)nc3-c3ccccc3)CN2C1=O	0.0	2.5*	-0.4	-7.8
Cc1cc(C)cc(NC(=O)C(C)N2C(=O)c3ccccc3C2=O)c1 (stereo unspecified)	1.0	0.2	1.6	0.0
COc1ccc([N+](=O)[O-])cc1NC(=O)c1cnc(N2CCN(c3ccccn3)CC2)c2ccccc12	-6.3	0.5	0.1	13.9
COc1cc(/C=N\NC(=O)COc2ccc(C)cc2C)cc(OC)c1O	-8.5	0.0	0.1	5.7
Cc1nn(-c2ccc(N3CCOCC3)nn2)c(C)c1CCC(=O)O	2.8	0.1	-1.9	-0.2
SMILES	TEAD-YAP block	FBW7 act	GPR151 activ	MITF primary
O=C1CCSc2c1cccc2C(=O)NCc1ccc(Cl)cc1	7.2	-0.2	-0.8	6.6
COc1ccc(NC(=O)/C(Cl)=C\c2ccccc2)cc1	45.1*	0.2	-2.4	22.9
CC(C)(C)NC(=O)C(=O)NNC(=O)COc1ccc(Cl)cc1	0.0	-0.1	0.1	3.4
O=C1CN(S(=O)(=O)c2ccc3ccccc3c2)c2ccccc2N1	2.0	0.1	-0.2	5.6
Brc1cccc(/C=N/Nc2ncnc3nc[nH]c23)c1	57.2*	-0.1	-2.3	4.3
CSc1cnn(-c2ccccc2)c(=O)c1SC	5.2	1.9*	0.9	7.2
O=C1C(Nc2ccc(O)cc2)=C/C(=N/S(=O)(=O)c2cccs2)c2ccccc21	97.4*	-0.6	-1.8	29.4
COc1cccc(NC(=O)N2CCC3(CC2)NCCc2c3[nH]c3ccc(Cl)cc23)c1	48.1*	-0.3	-0.2	14.8
COc1ccc(N=c2scc(-c3ccccc3)n2CCO)cc1	-24.3	-0.1	2.1	-2.7
CCOc1ccc(C(=O)c2cc([N+](=O)[O-])ccc2N2CCOCC2)cc1	60.1*	-0.2	0.1	9.3
CCCCNC(=S)Nc1ccc(C(=O)OCC)cc1	-10.3	0.1	2.2	2.9
Nc1nonc1C(=O)N/N=C/c1cc(Cl)cc(Cl)c1O	9.4	-0.9	2.1	68.2*
O=C(Cn1nc2c3ccccc3nc(C3CC3)n2c1=O)Nc1ccccc1-c1ccccc1	-4.0	0.0	0.6	5.2
N#C/C(=C\c1cc2ccccc2nc1Cl)c1nc(-c2ccc(Br)cc2)cs1	0.1	-0.1	0.1	-16.9
CCCN(CCC)C1=CC(=[N+]2CCCC2)CC(C)(C)C1	68.7*	-0.1	1.5	-9.6
O=C(Cc1cn(-c2ccc(Oc3ccccc3)nn2)c2ccccc12)NCc1nc2ccccc2[nH]1	-8.4	-0.1	0.7	10.2
N=C1/C(=C/c2ccc(OCc3ccc4c(c3)OCO4)c(Cl)c2)C(=O)N=C2SC=CN12	39.4*	0.1	-4.6	-5.1
O=C(CNCc1ccc(Cl)cc1)Nc1ccccc1N1CCCCC1	-3.0	0.0	0.4	21.0
COc1ccc(S(=O)(=O)N(CC(=O)O)c2cccc(Cl)c2)cc1	0.7	0.0	-0.6	12.4
Fc1ccc(/C=N/Nc2nc3ccccc3s2)c(F)c1	-14.2	0.0	0.9	-11.6
CCn1c(=O)c(-c2ccccc2)c(O)c2ccccc21	-0.5	0.2	-1.7	6.8
O=C(O)CCCc1nc(-c2ccccc2Cl)no1	-1.0	0.0	1.4	23.8
O=C(Nc1ncc([N+](=O)[O-])s1)c1ccc(Br)cc1	64.8*	0.0	-8.5	-0.1
COc1cc(/C=N\NC(=O)COc2cc(C)ccc2C(C)C)cc(OC)c1O	36.4*	0.2	-1.4	11.2
CC1CCN(c2ccc3nc4ccccc4c(=O)n3n2)CC1	75.7*	0.2	-7.7	-3.8
SMILES	TEAD-YAP block	FBW7 act	GPR151 activ	MITF primary
O=C(N/N=C/c1cc(Cl)ccc1O)c1ccco1	-48.5	0.0	0.1	-52.4
O=C(N/N=C/c1cccc(O)c1O)c1ccccn1	-10.3	-1.3	-8.5	81.4*
CC1=CC(C)(C)N(C(=O)c2ccc(NS(C)(=O)=O)cc2)c2ccc(C)cc21	58.5*	0.0	1.1	2.0
CCCCOc1ccc(C(=O)Nc2cccc(O)c2)cc1	81.8*	0.0	-2.6	-1.8
CS(=O)(=O)c1ccc(Sc2nc3ccccc3s2)c([N+](=O)[O-])c1	64.4*	-0.1	0.2	4.5
Cc1ncn(-c2ccc(Nc3nccc(-c4cc(C#N)cc(NC(C)C)c4)n3)cc2)n1	10.1	0.1	1.0	13.4
Cc1cccc(C(=O)Nc2ccc(C(=O)Nc3ccccc3)cc2)c1	-25.7	-0.1	-1.5	-1.9
CC1(C)CC(N2CCCCC2)=CC(=[N+]2CCCCC2)C1	75.0*	0.2	1.6	4.8
COC(=O)c1sc(NC(=O)c2ccc([N+](=O)[O-])cc2Cl)c(C#N)c1C	19.9	0.1	0.4	4.7
CCCNc1nc(Nc2ccc3ncccc3c2)nc2c1ncn2-c1ccsc1	48.3*	0.1	1.2	-0.7
Cn1cccc1CN1CCN(C(=O)c2ccc(-c3ccccc3)cc2)CC1	-5.8	0.0	1.3	33.4
COc1ccc(-n2nc([N+](=O)[O-])c(=Nc3ccccc3)n2O)cc1	54.2*	-0.1	-0.4	10.6
Cc1ccc(C(C)C)c(OCCN=Cc2c(O)n(C)c(=O)n(C)c2=O)c1	33.4*	-0.1	-0.6	0.9

From PubChem
